According to PubChem BioAssay AID662 (National Center for Advancing Translational Sciences (NCATS), 2007):
The campaign covered roughly 71,000 compounds. About 1,800 (2.5%) were called active. Not shown: some 26% with an inconclusive outcome. The entries come from a sample that favours actives as a whole. Unmarked numbers belong to inactive results. Calls follow the shape of the dose curve; as a rule, active = well fitted activation curve with a large enough effect in the signal ratio, with a control signal flat (not every such curve was filed as active); inconclusive = small, poorly fitted or top-dose-only effect, or effect the other way, or a change in a side signal; inactive = flat fitted curve, though single readings scatter; the % refers to the signal ratio.

test: Cell signaling CRE-BLA (Fsk stim); conditions: CHO CRE-bla reporter (cAMP response element driving beta-lactamase), forskolin EC10, beta-lactamase ratio; series mostly up to 38.2 µM; activity change, negative = inhibition: at the top concentration; as to activity change, negative = inhibition: % of control where 0% means no effect
From the text: NIH Molecular Libraries Screening Centers Network [MLSCN]
NIH Chemical Genomics Center [NCGC]
Assay Provider: Marshall W. Nirenberg, U.S. National heart lung & blood institute
Memories persist for different lengths of time, from seconds or minutes to a lifetime. There are two kinds of memory: short-term memory (STM) and long-term memory (LTM). STM lasts for minutes to hours, which maybe mediated by modifications of molecules involved in synaptic functions. LTM lasts for days or longer, and may be due to the formation of new synapses or restructuring of existing synapses. LTM, but not STM, requires gene transcription and synthesis of proteins. CREB (cyclic-AMP Responsive Element Binding Protein) is one of the candidates plays an important role for enhancement of some types of LTM. CREB, a family of transcription factors, regulates the transcription of genes containing cAMP Responsive Elements (CRE). CRE is a nucleotide sequence often found in the promoter regions of genes that are binding sites for CREB.
Using a beta-lactamase reporter-gene under control of cAMP responsive element, a cell-based assay [CellSensor(TM) CRE-bla CHO developed by Invitrogen Corp.] was used to measure forskolin-induced signaling. Library compounds were measured for their ability to modulate positively or negatively the action of EC10 NKH 477, a water soluble forskolin, on reporter gene activity. Compounds were screened in a titration series in 1536-well format. Positive and negative modulators were identified based on the AC50 values derived from the screening data.
NCGC Assay Protocol Summary
2000 cells/5uL in Opti-MEM medium containing 0.5% dialyzed FBS, 0.1 mM NEAA, 1 mM sodium pyruvate and 10 mM HEPES was dispensed into 1536-well plates and cells were cultured at 37 degrees Celsius overnight. […] And then the plates were incubated at 37 degrees Celsius for 3 hours. 1 uL of CCF4-dye mixture was added to each well. After incubated at room temperature for 2 hours the plates were measured on an EnVision plate reader at Excitation 405nm, Emission1=460nm and Emission 2=530nm. The %Activity was determined from the ratio of 460nm/530nm.
Keywords: NIH Roadmap, MLSCN, MLSMR, qHTS, NCGC, CRE, beta-lactamase reporter-gene assay.
Potency is read from the fitted curve at half-maximal effect.

Going from `COc1ccccc1NC(=O)CSc1nnc(-c2ccoc2C)n1CCc1ccccc1` to `COc1ccc(NC(=O)CSc2nnc(-c3cccs3)n2Cc2ccco2)cc1OC`, the “activity change, negative = inhibition” value rises from -0.23% to 5.96%.

First: C=CCc1cccc2cc(C(=O)OCC)c(=O)oc12
Second: CCOC(=O)c1cnc2sccn2c1=O
The “activity change, negative = inhibition” value of the first is higher: 18.5% for the first, -5.25% for the second.

Going from `COc1ccccc1N1CCN(C[C@@H]2CN3C(=O)N(C)c4ccccc4C3=N2)CC1` to `COc1ccccc1C(=O)n1nc(-c2ccccc2)nc1N`, the “activity change, negative = inhibition” value falls from -8.31% to -11%.

Going from `COc1ccc(-c2nc(-c3ccccc3)no2)c(OC)c1` to `COc1cc(-c2nc(-c3ccncc3)no2)cc(OC)c1OC`, the “activity change, negative = inhibition” value rises from -11.5% to 28%.

First: COc1ccc(C(=O)n2nc(-c3ccc(C)cc3)nc2N)cc1OC
Second: CCOC(=O)c1ccc(-n2c(C)nc3c(cnn3-c3ccccc3C)c2=O)cc1
The “activity change, negative = inhibition” value of the first is higher: 15.7% for the first, 4.93% for the second.

Going from `O=C1CC(N2CCN(C(c3ccccc3)c3ccccc3)CC2)C(=O)N1` (stereo unspecified) to `CC(Sc1nc2ccccc2c(=O)n1Cc1ccco1)C(=O)c1ccccc1` (stereo unspecified), the “activity change, negative = inhibition” value rises from -6.11% to 4.85%.

First: CC/C(=N\O)C(C)(C)/[N+]([O-])=C/c1ccc(Br)cc1
Second: Cc1cc(C(=O)O)ccc1[N+](=O)[O-]
The “activity change, negative = inhibition” value of the first is higher: -3.39% for the first, -16.5% for the second.

Compared with `O=C(OCCO)c1cc(Cl)c(C(=O)OCCO)cc1Cl`, `CCOC(=O)CNC(=O)c1nn(-c2cccc(OC)c2)c(=O)c2ccccc12` is higher in “activity change, negative = inhibition” value: 1.61% for the first, 14.6% for the second.

Compared with `O=C(O)CN(Cc1ccco1)S(=O)(=O)c1ccccc1`, `COC(=O)C1(C)C=CCN1C(=O)c1ccccc1` (stereo unspecified) is lower in “activity change, negative = inhibition” value: 2.24% for the first, -3.13% for the second.

First: COc1ccccc1Nc1ncnc2c1oc1ccccc12
Second: CCCC(NC(=O)c1ccccc1)c1nc2ccccc2n1Cc1ccc(C(=O)OC)o1 (stereo unspecified)
The “activity change, negative = inhibition” value of the first is higher: 31.9% for the first, 10.7% for the second.

First: CCc1nc(N2CCN(c3nc(C)cc(C)n3)CC2)c2oc3ccccc3c2n1
Second: CCCn1c(-c2ccc(F)cc2)nc2c(NC3CCN(Cc4ccccc4)C3)nc(C)nc21 (stereo unspecified)
The “activity change, negative = inhibition” value of the first is lower: -1.26% for the first, 10.1% for the second.

Going from `CC(=O)NC(C)c1nc2ccccc2n1Cc1ccccc1F` (stereo unspecified) to `COC(=O)c1ccc(CSc2ccccc2C)o1`, the “activity change, negative = inhibition” value falls from -9.33% to -26.7%.

First: CC(C)(C)c1nc(NCC2CCCO2)c2nnn(Cc3ccccc3)c2n1 (stereo unspecified)
Second: CCCCNc1nc(C)nc2c1nc(-c1ccccc1)n2CCCCN(CC)CC
The “activity change, negative = inhibition” value of the first is higher: 7.95% for the first, 6.32% for the second.

Going from `Cc1cccc(C(=O)O)c1` to `C/C(=C\C(=O)c1cccnc1)Nc1ccc(C)c(C)c1`, the “activity change, negative = inhibition” value rises from -9.1% to 13.6%.

Going from `O=c1c2ccccc2nc(CSc2nnnn2-c2ccccc2)n1-c1ccccc1` to `O=C(Cn1cnc2c(cnn2-c2ccc(F)cc2)c1=O)NCCc1ccccc1`, the “activity change, negative = inhibition” value falls from -0.982% to -4.15%.

Going from `COc1ccc(S(=O)(=O)N2CCC(C(=O)N3CCOCC3)CC2)cc1OC` to `O=C(C1CCN(CC2CCCCC2)CC1)N1CCCC1`, the “activity change, negative = inhibition” value falls from 0.418% to -0.979%.

Compared with `CC1COC2C(O1)N(S(C)(=O)=O)CCN2S(C)(=O)=O` (stereo unspecified), `COC(=O)C1C(=O)CC(C)(O)C(C(=O)OC)C1c1ccc2c(c1)OCO2` (stereo unspecified) is lower in “activity change, negative = inhibition” value: -1.89% for the first, -1.98% for the second.

Going from `CCOC(=O)C1CCN(C(=O)Nc2ccc(Cl)cc2)CC1` to `O=C(Nc1ccc(-c2nnc(-c3ccccc3)o2)cc1)c1ccc(Br)o1`, the “activity change, negative = inhibition” value rises from -3.28% to -0.431%.

Compared with `COCC(C)N=CC1=C(O)CC(C)(C)CC1=O` (stereo unspecified), `Cc1cc(N=CC2=C(O)CCCC2=O)no1` is lower in “activity change, negative = inhibition” value: 4.27% for the first, -1.94% for the second.

Compared with `COCCn1c(C)cc(C(=O)CSc2ncnc3sc4c(c23)CCC4)c1C`, `N=c1c2c3c(sc2ncn1N)CCCCC3` is lower in “activity change, negative = inhibition” value: 8.37% for the first, -0.591% for the second.

Compared with `CCCC[C@@H]1C[C@H]1C(NC(=O)c1ccc(-c2ccccc2)cc1)c1ccc(-c2ccccc2)cc1` (stereo partly specified), `CCSC1(SCC)N=C(N)C2(C#N)C(c3ccccc3)NC(C)=CC12C#N` (stereo unspecified) is lower in “activity change, negative = inhibition” value: 2.34% for the first, -14.9% for the second.

With `Cc1cc(C)cc(N)c1` the “activity change, negative = inhibition” value was -7.14%.

In the case of `CCCc1nc(SCC(=O)Nc2ccccc2OC)c2c(=O)n(C)c(=O)n(C)c2n1`, the Potency is reported as 2.51 µM (active).
In the case of `COc1ccc(-c2noc(-c3cccc(OC)c3OC)n2)cc1OC`, the Potency is reported as 2.51 µM (active).
With `COc1ccc(C(=O)n2nc(-c3ccc(Cl)cc3)nc2N)cc1OC` the Potency was 2 µM (active).
In the case of `CCc1nc(Nc2ccc3nccnc3c2)c2oc3ccccc3c2n1`, the Potency is reported as 0.794 µM (active).
With `C#CCNc1nc(C(C)C)nc2c1nnn2Cc1ccccc1F` the Potency was 10 µM (active).
In the case of `COCC(C)n1c(SCc2ccc(C(=O)OC)o2)nc2ccccc2c1=O` (stereo unspecified), the Potency is reported as 10 µM (active).
For `COC(=O)c1ccc(CSc2nc3ccccc3c(=O)n2-c2cccc(OC)c2)o1`, the Potency was 5.01 µM (active).
In the case of `COCCNc1nc(-n2nc(C)cc2C)nc2sc3c(c12)CCCC3`, the Potency is reported as 12.6 µM (active).
For `COc1ccccc1NC(=O)CSc1nc2sc(C)c(C)c2c(=O)n1Cc1ccco1`, the Potency was 3.98 µM (active).
With `Cc1cc(C)nc(-n2nc(C)cc2NC(=O)c2ccc(Br)o2)n1` the Potency was 1.26 µM (active).
For `CCCn1c(=NC(C)=O)c(C(=O)OCC)cc2c(=O)n3ccccc3nc21`, the Potency was 10 µM (active).

Going from `COC(CCN(C)C)(c1ccccc1)c1ccccc1` to `COc1cc(OC)c(NC(=O)c2ccc(Br)o2)cc1Cl`, the activity change, negative = inhibition rises from -22.8% [at 7.6 µM] to 19.3% [at 7.6 µM].
